Results filed as inconclusive are left out. Activity calls are given as the source filed them. Unless noted, the call rests on the fitted dose curve; in most records, active means well fitted curve in the direction sought with a large enough effect; inconclusive means small, poorly fitted or top-dose-only effect, or another doubt; inactive means no such curve, though single readings can be large; an effect the other way counts as inactive or inconclusive.
How the values were obtained:
[1] = Cell Viability - HUV-EC-C (AID 542); further: nearly all actives have a fitted effect of over 35% in size
Method in brief: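 HUV-EC-C normal human vascular endothelial cells, 1000 cells/well, pre-incubated 5 hr at 37 °C, then exposed to compounds for 40 hr at 37 °C in complete medium. Viability measured as intracellular ATP by CellTiter-Glo luminescence; AC50 from Hill fits.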

[2] = MultiTox-Fluor Cytotoxicity Assay - LYMP1-001 - Live Cells (AID 947)
[3] = Cell Viability - LYMP1-002 - Assay at 16 hr (AID 948)
Method in brief: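 ATP luminescence (CellTiter-Glo) was measured after 16 hr compound exposure at 37 C of 2500 lymphoblastoid LYMP1-002 cells per well. Concentration-response curves were fitted with the Hill equation to give AC50.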

[4] = MultiTox-Fluor Cytotoxicity Assay - LYMP1-002 - Live Cells (AID 955)
Method in brief: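 Human lymphoblastoid LYMP1-002 cells, 2500/well in complete medium, rested 5 hr at 37 C, then exposed to compounds for 16 hr at 37 C. Live-cell protease cleavage of GF-AFC read by fluorescence (Ex/Em 405/510) after 60 min at room temperature; AC50 from Hill fits.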

[5] = MultiTox-Fluor Cytotoxicity Assay - LYMP1-003 - Live Cells (AID 962)
Method in brief: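 LYMP1-003 human lymphoblastoid cells (2500/well) in complete medium were preincubated 5 hr at 37 C, then exposed to compounds for 16 hr at 37 C. Live-cell protease cleavage of GF-AFC read by fluorescence (Ex/Em 405/510); AC50 from Hill fits.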

[6] = Cell Viability - LYMP1-003 - Assay at 40 hr (AID 964); further: nearly all actives have a fitted effect of over 60% in size
Method in brief: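 Human lymphoblastoid LYMP1-003 cells, 2500/well in complete medium, rested 5 hr at 37 C, then exposed to compounds for 40 hr at 37 C. Viability read as intracellular ATP by CellTiter-Glo luminescence; AC50 from Hill fits of concentration-response data.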

[7] = Cell Viability - LYMP2-004 (AID 966); further: nearly all actives have a fitted effect of over 65% in size
Method in brief: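 Human lymphoblastoid cells (2500/well) in complete medium were treated with compounds for 24 hr at 37 C, then intracellular ATP was measured by CellTiter-Glo luminescence. AC50 values came from Hill-equation fits of concentration-response data.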

[8] = Cell Viability - LYMP2-009 (AID 968); further: nearly all actives have a fitted effect of over 55% in size
[9] = Cell Viability - LYMP2-011 (AID 969); further: nearly all actives have a fitted effect of over 60% in size
Method in brief: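 Human lymphoblastoid cells (2500/well) were plated in complete medium, preincubated 5 hr at 37 C, then exposed to compounds for 24 hr at 37 C. Intracellular ATP was read by CellTiter-Glo luminescence, and AC50 came from Hill-equation concentration-response fits.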

[10] = Cell Viability - LYMP2-013 (AID 970); further: nearly all actives have a fitted effect of over 55% in size
Method in brief: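 Human lymphoblastoid cells, 2500/well, were preincubated 5 hr at 37 C, then treated with compounds for 24 hr at 37 C in complete medium. Intracellular ATP was read by CellTiter-Glo luminescence; AC50 from Hill-equation fits of concentration-response data.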

[11] = Cell Viability - LYMP2-017 (AID 972); further: nearly all actives have a fitted effect of over 55% in size
Method in brief: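 Human lymphoblastoid cells (2500/well) were seeded in complete medium, held 5 hr at 37 C, then exposed to compounds for 24 hr at 37 C. Intracellular ATP was read by CellTiter-Glo luminescence after 30 min at room temperature, with AC50 values from Hill-equation fits.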

[12] = Cell Viability - LYMP2-021 (AID 974);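 further: compound exposure lasts 24 hours at 37 °C; nearly all actives have a fitted effect of over 55% in size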
Method in brief: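 Human lymphoblastoid cells (2500/well) were preincubated 5 hr at 37 C, then exposed to compounds for 24 hr at 37 C in complete medium. Intracellular ATP was read by CellTiter-Glo luminescence; AC50 came from Hill-equation fits of concentration-response data.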

[13] = Cell Viability - LYMP2-023 (AID 975); further: nearly all actives have a fitted effect of over 55% in size
Method in brief: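 Human lymphoblastoid cells (2500/well) were preincubated 5 hr at 37 C, then exposed to compounds for 24 hr at 37 C in complete medium. Cellular ATP was read by CellTiter-Glo luminescence, and AC50 came from Hill-equation fits.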

[14] = Cell Viability - LYMP2-025 (AID 976)
Method in brief: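 Human lymphoblastoid LYMP2-025 cells (2500/well) were pre-incubated 5 hr at 37 C, then treated with compounds for 24 hr at 37 C in complete medium. Viability was read as intracellular ATP by CellTiter-Glo luminescence; AC50 from Hill fits.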

[15] = Cell Viability - LYMP2-006 (AID 978); further: nearly all actives have a fitted effect of over 60% in size
Method in brief: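 Potency values are Hill-fit AC50s for decreases in intracellular ATP (CellTiter-Glo luminescence). LYMP2-006 lymphoblastoid cells, 2500 per well, were exposed to compound in complete culture medium for 24 hr at 37 C.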

[16] = Cell Viability - LYMP2-010 (AID 981); further: nearly all actives have a fitted effect of over 55% in size
Method in brief: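 Human lymphoblastoid LYMP2-010 cells (2500/well) were preincubated 5 hr at 37 C, then exposed to compounds for 24 hr at 37 C in complete medium. Intracellular ATP was measured by CellTiter-Glo luminescence after 30 min at room temperature; AC50 from Hill-fitted concentration-response.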

[17] = Cell Viability - LYMP2-014 (AID 983); further: nearly all actives have a fitted effect of over 50% in size
Method in brief: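 Human lymphoblastoid cells (2500/well) were pre-incubated 5 hr at 37 C, then exposed to compounds in complete medium for 24 hr at 37 C. Intracellular ATP was read by CellTiter-Glo luminescence after 30 min at room temperature; AC50 from Hill fits.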

[18] = Cell Viability - LYMP2-026 (AID 989); further: nearly all actives have a fitted effect of over 50% in size
Method in brief: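 Human lymphoblastoid cells (2500/well) in complete medium were preincubated 5 hr at 37 C, then exposed to compounds for 24 hr at 37 C. Cellular ATP was read by CellTiter-Glo luminescence; AC50 from Hill-equation fits of concentration-response data.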

[19] = Cell Viability - LYMP1-002 - Assay at 40 hr (AID 994); further: nearly all actives have a fitted effect of over 60% in size
Method in brief: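 Human lymphoblastoid cells, 2500/well in complete medium, were preincubated 5 hr at 37 C, then exposed to compounds for 40 hr at 37 C. Intracellular ATP was read by CellTiter-Glo luminescence after 30 min at room temperature; AC50 from Hill-equation fits.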

[20] = qHTS assay for small molecule disruptors of the mitochondrial membrane potential - 5 hr assay (AID 651755; calls by dose curve; further: nearly all actives have a fitted effect of over 40% in size)
Method in brief: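 HepG2 cells (2,000/well), attached overnight, exposed to compound 5 hr at 37C, then Mito-MPS dye 30 min. Fluorescence read for monomers (490/535 nm) and aggregates (540/590 nm).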

Measured: Potency
Potency means the concentration at half of the fitted maximal effect.

O=C(/C=C/c1ccc(O)c(O)c1)OC1C[C@](O)(C(=O)O)C[C@@H](O)[C@H]1O (some centres not stated)
inactive: all assays above

Oc1ccc2cc(SSc3ccc4cc(O)ccc4c3)ccc2c1
active: [3] 50.1 µM | [6] 50.1 µM | [8] 50.1 µM | [10] 50.1 µM | [11] 50.1 µM | [15] 50.1 µM | [16] 39.8 µM | [19] 39.8 µM | [20] 42.2 µM
inactive: [14]

c1ccc2c(c1)-c1cccc3c1c-2cc1ccccc13
inactive: all assays above

CNc1ccc(O)cc1
active: [2] 31.6 µM | [4] 12.6 µM | [5] 31.6 µM | [6] 25.1 µM | [7] 5.01 µM | [8] 6.31 µM | [9] 6.31 µM | [10] 6.31 µM | [11] 3.98 µM | [12] 3.98 µM | [13] 7.94 µM | [14] 10 µM | [15] 12.6 µM | [16] 3.16 µM | [17] 6.31 µM | [18] 7.94 µM | [19] 25.1 µM

C=CC(=O)OCC(CO)(COC(=O)C=C)COC(=O)C=C
active: [1] 50.1 µM

Cc1cc(O)c(C(C)(C)C)cc1Sc1cc(C(C)(C)C)c(O)cc1C
active: [1] 39.8 µM | [2] 31.6 µM | [3] 50.1 µM | [4] 25.1 µM | [5] 39.8 µM | [6] 39.8 µM | [7] 31.6 µM | [8] 50.1 µM | [9] 39.8 µM | [10] 31.6 µM | [11] 50.1 µM | [12] 31.6 µM | [13] 50.1 µM | [14] 39.8 µM | [15] 31.6 µM | [16] 31.6 µM | [17] 39.8 µM | [18] 25.1 µM | [19] 39.8 µM | [20] 16.8 µM

Cc1ccc(S(=O)(=O)Oc2ccc(N=Nc3ccc(-c4ccc(N=Nc5c(O)ccc6cc(S(=O)(=O)O)cc(S(=O)(=O)O)c56)c(C)c4)cc3C)cc2)cc1
active: [1] 25.1 µM
inactive: [4]

O=[N+]([O-])c1cc([N+](=O)[O-])c2ccc(S(=O)(=O)O)cc2c1O
not listed: [2]
inactive: all other assays above

C=C(C)c1ccccc1
inactive: all assays above

O=C=Nc1ccc(Cc2ccc(N=C=O)cc2)cc1
inactive: all assays above

C=CC(=O)OCCOCCOC(=O)C=C
active: [2] 31.6 µM | [4] 15.8 µM | [5] 31.6 µM | [6] 25.1 µM | [7] 10 µM | [8] 20 µM | [9] 20 µM | [10] 25.1 µM | [11] 20 µM | [12] 15.8 µM | [13] 25.1 µM | [14] 31.6 µM | [15] 25.1 µM | [16] 15.8 µM | [17] 20 µM | [18] 20 µM | [19] 25.1 µM
inactive: [20]

CO[C@H]1/C=C/O[C@@]2(C)Oc3c(C)c(O)c4c(O)c(c5c(c4c3C2=O)NC2(CCN(CC(C)C)CC2)N=5)=NC(=O)/C(C)=C\C=C\[C@H](C)[C@H](O)[C@@H](C)[C@@H](O)[C@@H](C)[C@H](OC(C)=O)[C@@H]1C
inactive: [2] | [3] | [4] | [5] | [7] | [8] | [12] | [13] | [14] | [17] | [20]

Nc1ccc2cc3ccccc3cc2c1
active: [20] 3.76 µM
not listed: [4]
inactive: all other assays above
